Active and inactive are the calls of the source.
Key:
Albumin (Bos taurus) = Albumin (Bos taurus) (UniProt P02769); test: compounds binding labelled BSA control protein – biochemical, small-molecule microarray, Alexa647 label, 635/667 nm fluorescence, artefact control for SMM control protein annotation, profiling panel (AID 1118); conditions: BSA-A647 binding, fluorescence 635 nm, higher = more signal;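 note: score merges 667 nm emission intensity and signal-to-noise per printed compound spot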
[1] = probe aXIP binding to arrayed compounds – biochemical, NeuroSMM set, 635/667 nm fluorescence, primary screen (AID 1119); conditions: small-molecule microarray, higher = more signal, called active from +8 up or from −8 down;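 note: probe is the protein aXip251-270 applied at 1 µg/mL to compound-printed slides; binding of probe to printed compounds measured as 667 nm fluorescence plus signal to noise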
[2] = probe aNOTCH3 binding on compound microarray – biochemical, small-molecule microarray, 635/667 nm fluorescence, primary screen (AID 1120); conditions: higher = more signal;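 note: probe is a biotin-tagged antibody raised against NOTCH3 rather than NOTCH3 protein; score merges spot fluorescence near 667 nm with spot signal to noise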
[3] = probe aNOTCH2 binding on compound microarray – biochemical, small-molecule microarray, 635/667 nm fluorescence, primary screen (AID 1121); conditions: higher = more signal;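 note: score merges feature fluorescence read at 667 nm with its signal to noise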
[4] = biological target: Carbonic anhydrase 2 (Homo sapiens) (UniProt P00918); test: compounds binding carbonic anhydrase 2 – biochemical, small-molecule microarray, Alexa647-labelled CAII, profiling panel (AID 1122); conditions: CAII-A647 binding fluorescence, higher = more signal
[5] = COS7 lysate on small-molecule microarray, probe aHis, 635 nm (AID 1123); conditions: COS7 cell lysate, fluorescence, higher = more signal;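 note: z-score combines 667nm fluorescence intensity with signal-to-noise per printed compound spot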
[6] = probe aLAP1 signal on lysate-treated microarray – cell lysate, small-molecule microarray, COS7 lysate, primary screen (AID 1124); conditions: probe aLAP1, fluorescence, higher = more signal;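 note: lysate comes from COS7 cells expressing LAP1 and is applied at 0.3 µg/mL; score merges spot fluorescence near 667 nm with signal-to-noise over triplicate slides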
Sam68 (KHDRBS1) = test: compounds binding KHDRBS1 protein – biochemical, small-molecule microarray, 635 nm fluorescence, primary screen (AID 1125); conditions: higher = more signal;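 note: score merges 667 nm channel intensity with signal to noise over triplicate slides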
[7] = tested on: Chordin-like protein 2 (CHRDL2); test: compounds binding chordin-like 2 – biochemical, small-molecule microarray, 635 nm fluorescence, primary screen (AID 1126); conditions: fluorescence 635 nm, higher = more signal;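 note: printed compound slides probed with Chrdl2 protein at 4 µg/mL for 1 h at 4 C; score merges 667 nm emission intensity with signal to noise over three replicate slides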
[8] = biological target: Concanavalin-A (Canavalia ensiformis) (UniProt P02866); test: compounds binding concanavalin A lectin – biochemical, small-molecule microarray, Alexa647 label, 635 nm, artefact control for SMM control protein annotation, primary screen (AID 1127); conditions: ConA-A647 binding fluorescence, higher = more signal;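 note: z combines 667 nm emission intensity with signal-to-noise across three replicate slides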
Chain of Concanavalin-A (Canavalia ensiformis) (P02866 whole entry, looked up): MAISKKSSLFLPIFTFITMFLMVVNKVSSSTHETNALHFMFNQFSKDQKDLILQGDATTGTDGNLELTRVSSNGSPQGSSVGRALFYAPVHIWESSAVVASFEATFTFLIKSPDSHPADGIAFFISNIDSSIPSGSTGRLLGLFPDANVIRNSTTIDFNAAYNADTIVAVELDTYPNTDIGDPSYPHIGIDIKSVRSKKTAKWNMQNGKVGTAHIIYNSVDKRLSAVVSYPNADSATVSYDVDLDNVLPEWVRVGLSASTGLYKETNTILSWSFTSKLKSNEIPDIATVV

[9] = compounds binding Alexa647 anti-His antibody – biochemical, small-molecule microarray, 635 nm fluorescence, artefact control for SMM control protein annotation, primary screen (AID 1128); conditions: higher = more signal;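 note: score merges feature fluorescence with signal-to-noise for each printed compound spot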
[10] = tested on: Human papillomavirus type 1a E7 protein (residues 1-88); test: HPV1a E7 small-molecule binders, primary screen, biochemical, small-molecule microarray, residues 1-88, 635 nm (AID 1129); conditions: small-molecule microarray binding, fluorescence 635 nm; higher = more signal
[11] = biological target: Focal adhesion kinase 1 (Homo sapiens) (UniProt Q05397); test: PTK2 protein binding on printed compound slides – biochemical, small-molecule microarray, 635/667 nm fluorescence, BSA, DTT, primary screen (AID 1130); conditions: 635 nm fluorescence, higher = more signal;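 note: composite of spot emission at 667 nm and signal to noise over triplicate slides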
Chain of Focal adhesion kinase 1 (Homo sapiens) (Q05397 whole entry, looked up): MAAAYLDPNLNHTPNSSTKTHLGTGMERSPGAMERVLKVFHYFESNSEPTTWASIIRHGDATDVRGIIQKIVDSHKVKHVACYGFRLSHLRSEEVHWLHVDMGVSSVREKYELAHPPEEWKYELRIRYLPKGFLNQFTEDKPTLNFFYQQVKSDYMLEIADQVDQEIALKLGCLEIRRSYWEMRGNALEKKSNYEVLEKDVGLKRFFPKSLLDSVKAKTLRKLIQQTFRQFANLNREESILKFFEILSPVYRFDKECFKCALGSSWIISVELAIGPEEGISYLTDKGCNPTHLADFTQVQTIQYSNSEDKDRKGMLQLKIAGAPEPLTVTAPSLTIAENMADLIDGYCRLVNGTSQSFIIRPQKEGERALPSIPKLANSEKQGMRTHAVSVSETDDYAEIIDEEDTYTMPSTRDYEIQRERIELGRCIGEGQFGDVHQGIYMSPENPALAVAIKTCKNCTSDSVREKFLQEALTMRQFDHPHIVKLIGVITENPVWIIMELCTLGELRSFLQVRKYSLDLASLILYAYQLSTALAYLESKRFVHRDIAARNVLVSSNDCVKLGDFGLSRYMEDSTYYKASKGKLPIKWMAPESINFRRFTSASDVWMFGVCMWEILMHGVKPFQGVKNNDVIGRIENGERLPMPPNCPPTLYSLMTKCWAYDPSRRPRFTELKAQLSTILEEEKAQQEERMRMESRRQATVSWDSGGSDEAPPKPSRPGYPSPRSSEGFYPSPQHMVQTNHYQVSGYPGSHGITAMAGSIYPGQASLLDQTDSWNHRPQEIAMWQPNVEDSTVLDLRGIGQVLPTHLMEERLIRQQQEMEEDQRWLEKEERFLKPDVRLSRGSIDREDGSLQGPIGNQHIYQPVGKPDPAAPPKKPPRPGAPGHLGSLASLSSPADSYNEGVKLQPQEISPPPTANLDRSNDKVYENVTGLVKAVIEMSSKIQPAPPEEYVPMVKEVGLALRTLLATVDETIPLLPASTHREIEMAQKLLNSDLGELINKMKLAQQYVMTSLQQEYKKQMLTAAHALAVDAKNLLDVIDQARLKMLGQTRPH

[12] = tested on: Fibrinogen (Alexa647-labelled); test: Alexa647-fibrinogen binding to printed small molecules – biochemical, small-molecule microarray, 635/667 nm fluorescence, artefact control for SMM control-protein annotation, profiling panel (AID 1131); conditions: fibrinogen-A647 binding fluorescence, higher = more signal;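 note: z-score merges 667 nm fluorescence with per-spot signal-to-noise over triplicate slides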
[13] = biological target: Follistatin (Homo sapiens) (UniProt P19883); test: FST protein binding to printed compounds – biochemical, small-molecule microarray, 635/667 nm fluorescence, primary screen (AID 1132); conditions: 635 nm fluorescence, higher = more signal
Chain of Follistatin (Homo sapiens) (P19883 whole entry, looked up): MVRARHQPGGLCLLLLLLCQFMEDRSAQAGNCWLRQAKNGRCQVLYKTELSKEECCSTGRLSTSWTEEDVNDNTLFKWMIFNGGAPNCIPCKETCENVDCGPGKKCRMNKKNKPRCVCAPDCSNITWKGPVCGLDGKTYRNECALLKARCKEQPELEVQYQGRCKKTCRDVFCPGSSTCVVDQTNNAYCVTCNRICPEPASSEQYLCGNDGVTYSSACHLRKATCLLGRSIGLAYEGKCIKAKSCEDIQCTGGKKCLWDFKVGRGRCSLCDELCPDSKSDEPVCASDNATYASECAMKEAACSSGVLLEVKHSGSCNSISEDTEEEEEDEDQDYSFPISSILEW

[14] = biological target: Fibroblast growth factor 2 (Homo sapiens) (UniProt P09038); test: basic fibroblast growth factor binding to printed compounds – biochemical, small-molecule microarray, 635/667 nm fluorescence, primary screen (AID 1133); conditions: FGF2, fluorescence 635/667, higher = more signal
Chain of Fibroblast growth factor 2 (Homo sapiens) (P09038 whole entry, looked up): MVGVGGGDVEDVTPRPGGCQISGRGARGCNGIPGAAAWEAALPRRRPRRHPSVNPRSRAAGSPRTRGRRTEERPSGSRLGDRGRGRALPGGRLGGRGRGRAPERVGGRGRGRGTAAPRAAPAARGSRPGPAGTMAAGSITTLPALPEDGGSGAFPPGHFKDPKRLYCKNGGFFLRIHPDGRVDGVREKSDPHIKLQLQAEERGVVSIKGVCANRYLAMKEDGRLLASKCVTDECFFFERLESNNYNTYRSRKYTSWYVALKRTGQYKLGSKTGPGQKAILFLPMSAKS

[15] = JC-1 mitochondrial potential readout, lung cancer cells – cell-based, A549, JC-1 fluorescence, basal, 24 h, 100 nL, profiling panel (AID 1138); conditions: higher = more signal;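 note: A549 lung adenocarcinoma cells under basal conditions with no added stimulus; test concentration not given here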
Lefty1 = Lefty1 protein binding to printed compounds – biochemical, small-molecule microarray, 635/667 nm fluorescence, primary screen (AID 1139); conditions: fluorescence 635/667, higher = more signal
[16] = tested on: wheat germ agglutinin (Triticum aestivum), Alexa647-labelled; test: Alexa647-WGA lectin binding to printed small molecules – biochemical, small-molecule microarray, 635/667 nm fluorescence, artefact control for SMM control-protein annotation, profiling panel (AID 1140); conditions: WGA-A647 binding, 635 nm fluorescence, higher = more signal;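 note: score merges 667 nm feature emission with signal to noise over triplicate slides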
[17] = biological target: Luciferin 4-monooxygenase (Photinus pyralis) (UniProt P08659); test: inhibition of purified Photinus pyralis luciferase – biochemical, luminescence, purified enzyme, 2006 set, primary screen (AID 1141); conditions: purified firefly luciferase, SteadyGlo luminescence, 30 min; higher = more signal, called active from +8 up or from −8 down;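 note: cell-free assay with purified firefly luciferase at 100 ng per well in PBS; test concentration not given here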
Chain of Luciferin 4-monooxygenase (Photinus pyralis) (P08659 whole entry, looked up): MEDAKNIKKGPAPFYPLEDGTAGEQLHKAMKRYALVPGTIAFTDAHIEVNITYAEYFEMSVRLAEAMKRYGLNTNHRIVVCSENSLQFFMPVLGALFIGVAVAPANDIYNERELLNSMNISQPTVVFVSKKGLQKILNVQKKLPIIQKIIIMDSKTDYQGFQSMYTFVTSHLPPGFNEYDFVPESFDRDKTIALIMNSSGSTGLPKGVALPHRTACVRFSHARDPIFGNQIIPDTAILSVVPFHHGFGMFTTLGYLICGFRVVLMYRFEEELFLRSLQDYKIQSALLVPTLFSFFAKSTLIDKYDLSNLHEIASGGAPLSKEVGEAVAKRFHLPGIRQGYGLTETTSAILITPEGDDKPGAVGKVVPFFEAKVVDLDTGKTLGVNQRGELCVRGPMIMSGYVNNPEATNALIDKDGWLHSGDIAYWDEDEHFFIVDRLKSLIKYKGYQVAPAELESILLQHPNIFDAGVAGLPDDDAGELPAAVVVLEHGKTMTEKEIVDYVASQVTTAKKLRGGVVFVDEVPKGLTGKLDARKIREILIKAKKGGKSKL

Chain of Albumin (Bos taurus) (P02769 whole entry, looked up): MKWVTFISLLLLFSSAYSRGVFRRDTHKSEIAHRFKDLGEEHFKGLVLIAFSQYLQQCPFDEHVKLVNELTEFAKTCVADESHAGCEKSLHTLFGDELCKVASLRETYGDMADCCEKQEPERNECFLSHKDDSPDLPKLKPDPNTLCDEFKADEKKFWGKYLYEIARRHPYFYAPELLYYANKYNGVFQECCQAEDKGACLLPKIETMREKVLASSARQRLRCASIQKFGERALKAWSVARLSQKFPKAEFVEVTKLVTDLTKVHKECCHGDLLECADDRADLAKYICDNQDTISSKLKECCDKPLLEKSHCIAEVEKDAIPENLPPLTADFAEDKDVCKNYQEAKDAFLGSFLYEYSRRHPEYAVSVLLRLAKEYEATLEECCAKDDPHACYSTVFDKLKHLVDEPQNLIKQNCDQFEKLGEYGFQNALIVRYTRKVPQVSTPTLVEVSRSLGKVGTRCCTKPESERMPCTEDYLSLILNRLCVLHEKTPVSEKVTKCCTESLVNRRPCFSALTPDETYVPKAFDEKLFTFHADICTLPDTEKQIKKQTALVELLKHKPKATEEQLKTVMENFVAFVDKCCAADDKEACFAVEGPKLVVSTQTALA

Structure (SMILES) | composite z-score (Albumin (Bos taurus)) | composite Z-score [1] | composite z-score [2] | composite z-score [3] | composite z-score [4] | composite z-score [5] | composite z-score [6] | composite z-score (Sam68 (KHDRBS1)) | composite z-score [7] | composite z-score [8] | composite z-score [9] | composite z-score [10] | composite z-score [11] | composite z-score [12] | composite z-score [13] | composite z-score [14] | z-score [15] | composite z-score (Lefty1) | composite z-score [16] | z-score [17]
CC(C)C[C@@H]1NC(=O)[C@H]2C[C@@H](C(=O)NCCCC[N+](C)(C)C)[C@@H](c3cccc(OCCO)c3)N2C1=O | 0.252 | 0.331 (inactive) | 0.217 | -0.19 | 0.475 | 1.89 | 0.987 | 0.848 | 0.938 | 0.476 | 3.29 | -0.146 | -0.153 | -0.236 | 1.25 | 1.61 | 1.31 | 1.39 | -0.102 | -1.97 (inactive)
C=CCC1(CC=C)C[C@H]2CO[C@H](c3ccc(OC)cc3)N2C1=O | -1.14 | -0.258 (inactive) | -0.154 | -0.155 | 0.448 | -0.348 | 0.157 | -0.082 | 1.3 | 0.0736 | 0.413 | -0.154 | -0.256 | -0.78 | 1.23 | 0.15 | 1.31 | 0.458 | 1.28 | -1.13 (inactive)
Cc1ccc(S[C@]2(C(=O)NCCN3CCOCC3)CC(=O)N(Cc3cc(C(F)(F)F)cc(C(F)(F)F)c3)[C@@H]2c2ccc(CO)cc2)cc1 | 0.0152 | -0.654 (inactive) | -0.304 | -0.0846 | 0.78 | 0.244 | 0.248 | -0.142 | -1.01 | -0.664 | -1.03 | 0.624 | 0.151 | -0.899 | -1.09 | -1.21 | 1.59 | -1.1 | -1.54 | -0.682 (inactive)
CN(C)CCCC[C@@H]1NC(=O)[C@@H]2C[C@H](C(=O)NCCCCCNC(=O)CS)[C@H](c3cccc(OCCO)c3)N2C1=O | 0.786 | 1.6 (inactive) | -0.15 | -0.167 | 0.82 | 0.356 | 0.303 | 0.528 | 0.728 | 0.65 | 2.04 | 0.05 | 0.387 | 0.119 | 1.49 | 1.65 | 0.43 | 1.45 | 0.626 | -0.673 (inactive)
C=CCN1C(=O)[C@@]2(O[C@@H](CCO)[C@H]([Si](C)(C)c3ccc(OC)cc3)[C@H]2C)c2cc(N(C=O)c3ccccc3)ccc21 | 0.377 | 0.459 (inactive) | -0.0918 | -0.0895 | 0.246 | 0.396 | 0.222 | 0.807 | -0.332 | 0.67 | 1.03 | 0.721 | -0.115 | 0.373 | 0.203 | 0.0479 | -0.688 | 0.124 | 0.918 | -1.66 (inactive)
COCCCNC(=O)[C@@]1(Cc2ccccc2)N=C(c2ccc(OCCCO)cc2)O[C@H]1c1ccccc1N=[N+]=[N-] | 0.765 | -0.597 (inactive) | 0.385 | 0.0538 | 0.405 | 0.877 | 0.516 | 0.846 | -0.297 | 0.0647 | 0.644 | 1.16 | 0.635 | 0.881 | 1.48 | 1.58 | 2.03 | 0.269 | 1.15 | -4.34 (inactive)

Reference: PubChem BioAssay
